This passage reports outcome, activity change, negative = inhibition and Potency results from PubChem BioAssay (NCATS).

A short description of test [1]: AP1 Signaling Pathway (AID 357).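 Also: ME-180 reporter cells stimulated with EGF at its EC50 level; % is scaled to controls: 0 for no effect and ±100 for the full control effect.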 Summed up:
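Read-out was the 460nm/530nm emission ratio (excitation 405nm) after CCF4 loading for 2.5 hours at room temperature. Cells carried an AP-1-driven beta-lactamase reporter, were stimulated with EC50 EGF plus compound for 5 hours, and AC50 values came from titrations.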

Test [2] is described as follows: NFAT Signaling Pathway (AID 444).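 Also: carbachol stimulus at about its EC50 of 1 µM final; % is scaled to controls: 0 for no effect and ±100 for the full control effect.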 As to conditions: Jurkat NFAT-bla M1, carbachol, beta-lactamase ratio, 5 h; at 17.2 µM (top of the series) unless noted. Summed up: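 Jurkat cells with NFAT-driven β-lactamase reporter and co-expressed M1 receptor, stimulated with carbachol (final 1 uM, ~EC50), compound titration, 5 h at 37 °C. CCF4 loaded 1 h at RT; 460/530 nm ratio gave %activity and AC50.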

Test [3] addresses Glucocorticoid receptor (Homo sapiens) (UniProt P04150). The test is described as follows: GR-GFP Redistribution (AID 450;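 active = compounds whose dose series gives a full or clear partial fitted curve of increased nuclear translocation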; also: potency is read from the fitted curve at half-maximal effect). As to conditions: U2OS GR-GFP nuclear translocation, laser cytometry, 2 h.
Test [4] shares this target. The test is described as follows: GR-EFC Redistribution (AID 451; calls by dose curve; also: potency is read from the fitted curve at half-maximal effect). As to conditions: CHO-K1 GR-EFC translocation, beta-gal luminescence, 2 h. An outline of the steps:
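CHO-K1 cells expressing nuclear EA and GR-ED fragments of b-gal; compounds titrated up to 46 uM final, 2 h at 37 C. GR nuclear translocation read as complemented b-gal luminescence after 1 h RT detection.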

Test [5] deals with Mitogen-activated protein kinase 10 (Mus musculus) (UniProt Q61831). As to the kind of experiment: JNK3 AlphaScreen Assay (AID 530).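 Also: kinase came from lysate of stimulated human HepG2 cells; signal reports phosphorylation of biotinylated GST-cJun 1-79 at Ser73 with 10 µM ATP; % is scaled to controls: 0 for no effect and ±100 for the full control effect.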 Summed up: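 Activity was read by AlphaScreen after JNK3-containing HepG2 lysate (cytokine pre-activated) phosphorylated biotinylated GST-cJun with 10 uM ATP at room temperature. Phospho-Ser73 cJun antibody with Protein-A acceptor beads provided detection.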
In general terms: Bead proximity is the source of the signal in Alpha formats.

Test [6] has as its target 3',5'-cyclic-AMP phosphodiesterase 4B (Homo sapiens) (UniProt Q07343). As to the kind of experiment: qHTS Assay for Inhibitors of PDE-IV (AID 607; active = well fitted activation curve with a large enough effect in the main read-out, with a control signal flat, not every such curve was filed as active; also: % of control where 0% means no effect). Summed up:
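Cell-based read-out of cAMP via a modified cyclic nucleotide-gated channel and membrane potential dye (535/590 nm) in HEK293 cells expressing PDE4 endogenously. Compounds tested up to 22.9 uM final; 100 uM RO 20-1724 reference.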
Background: In qHTS, concentration-response curves come from the screen itself.

Test [7] is described as follows: S16 Schwann cell PMP22 intronic element firefly luciferase assay (AID 624032; active = well fitted curve in the direction sought with a large enough effect; an effect the other way counts as inactive or inconclusive;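 also: plate controls were DMSO for no effect and PTC124 positive control mean for full effect; nearly all actives have a fitted effect of over 30% in size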). An outline of the steps: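 Rat S16 Schwann cells stably carrying firefly luciferase driven by a PMP22 intronic element, in 10% FBS, treated 24 h at 37 C. ONE-Glo luminescence normalized to PTC124 control and DMSO (0%); curves classed by r2, magnitude and activity.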
A short description of test [8]: S16 Schwann cell PMP22 intronic element beta-lactamase assay (AID 624044; calls by dose curve;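 also: 0% = DMSO and -100% = potassium clavulanate positive control; nearly all actives have a fitted effect of over 15% in size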). An outline of the steps:
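Beta-lactamase reporter under a PMP22 intronic regulatory element in stable S16 rat Schwann cells; 24 h compound exposure. 460 nm blue signal normalized between DMSO (0%) and potassium clavulanate, with 535 nm FRET tracking viability; curves classed by r2 and response.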

For a further test, the system named is 7G8. As to the kind of experiment: qHTS profiling for inhibitors of Plasmodium falciparum proliferation (AID 504749; active = well fitted curve in the direction sought with a large enough effect; an effect the other way counts as inactive or inconclusive; also: nearly all actives have a fitted effect of over 60% in size; also: potency is read from the fitted curve at half-maximal effect). As to conditions: P. falciparum in erythrocytes, SYBR Green DNA, 72 h; series mostly up to 12.8 µM. An outline of the steps: (§1)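 Each compound contacts P. falciparum-infected red blood cells for 72 h at 37 C; lysis buffer (Tris, EDTA, saponin, Triton X, SYBR Green I) is added and fluorescence measured next morning; values normalized to controls.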

A further test has as its system ATS95. The description is as above. As to conditions: P. falciparum in erythrocytes, SYBR Green DNA, 72 h; series mostly up to 12.8 µM. An outline of the steps:
as §1

In the next test the test system is CP203. Described as above. Conditions: P. falciparum in erythrocytes, SYBR Green DNA, 72 h; series mostly up to 12.8 µM. Summed up:
as §1

The test system of another test is DIV14. The description is as above. As to conditions: P. falciparum in erythrocytes, SYBR Green DNA, 72 h; series mostly up to 12.8 µM. Summed up:
as §1

The next test deals with GB4. The test is described as above. Conditions: P. falciparum in erythrocytes, SYBR Green DNA, 72 h; series mostly up to 12.8 µM. Summed up:
as §1

Test [9] in a line: Stat Signaling Pathway (AID 446).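 Also: ME-180 cervical cancer cells given 40 pM IL-6 alongside compound; SIE-controlled beta-lactamase reporter measured as 460/530 nm FRET emission ratio; % is scaled to controls: 0 for no effect and ±100 for the full control effect.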 Summed up: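 FRET read-out (405 nm excitation, 460/530 nm emission) of a beta-lactamase reporter under a STAT-inducible element in ME-180 cervical carcinoma cells. Cells with compound receive 40 pM IL-6 for 5 h. Values are normalised to AC90 stimulation and AC90 JAK-inhibitor controls.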
For test [10], the target named is Cytochrome P450 1A2 (Homo sapiens) (UniProt P05177). The test is described as follows: p450-cyp1a2 (AID 410; calls by dose curve;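 also: -100% = full effect of reference inhibitor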). An outline of the steps:
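O-Demethylation of luciferin 6' methyl ether by human CYP1A2 is monitored as luciferase luminescence. Substrate sits at Km (100uM); enzyme is 20nM. Values are scaled to 57 uM furafylline as maximal inhibition.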

Each structure is given as a SMILES string. Unmarked numbers belong to inactive results. Results filed as inconclusive are left out. The source made the active and inactive calls. Unless noted, calls follow the shape of the dose curve; as a rule, active = well fitted curve in either direction with a large enough effect (not every such curve was filed as active); inconclusive = small, poorly fitted or top-dose-only effect, or another doubt; inactive = flat fitted curve, though single readings scatter.

Glucocorticoid receptor (Homo sapiens), sequence (P04150 whole entry, looked up): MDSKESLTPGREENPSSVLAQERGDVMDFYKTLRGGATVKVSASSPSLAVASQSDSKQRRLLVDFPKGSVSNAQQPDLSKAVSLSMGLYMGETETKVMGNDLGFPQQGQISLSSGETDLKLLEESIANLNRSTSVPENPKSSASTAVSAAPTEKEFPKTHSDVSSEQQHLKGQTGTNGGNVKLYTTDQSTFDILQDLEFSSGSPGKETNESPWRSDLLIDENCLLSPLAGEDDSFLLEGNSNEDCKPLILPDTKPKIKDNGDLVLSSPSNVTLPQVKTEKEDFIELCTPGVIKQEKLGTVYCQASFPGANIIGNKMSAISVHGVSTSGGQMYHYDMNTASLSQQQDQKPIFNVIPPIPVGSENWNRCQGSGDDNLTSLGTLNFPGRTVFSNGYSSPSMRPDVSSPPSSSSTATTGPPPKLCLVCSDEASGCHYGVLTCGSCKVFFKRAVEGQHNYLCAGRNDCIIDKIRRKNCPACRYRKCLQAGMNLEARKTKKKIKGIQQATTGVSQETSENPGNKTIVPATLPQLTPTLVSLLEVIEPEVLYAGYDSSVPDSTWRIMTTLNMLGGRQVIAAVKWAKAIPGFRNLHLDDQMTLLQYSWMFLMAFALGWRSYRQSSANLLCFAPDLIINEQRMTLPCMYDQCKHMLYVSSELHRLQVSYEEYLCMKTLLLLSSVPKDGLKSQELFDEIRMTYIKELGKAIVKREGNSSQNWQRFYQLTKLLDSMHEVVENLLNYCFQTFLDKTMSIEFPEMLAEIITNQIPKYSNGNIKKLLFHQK
3',5'-cyclic-AMP phosphodiesterase 4B (Homo sapiens), sequence (Q07343 whole entry, looked up): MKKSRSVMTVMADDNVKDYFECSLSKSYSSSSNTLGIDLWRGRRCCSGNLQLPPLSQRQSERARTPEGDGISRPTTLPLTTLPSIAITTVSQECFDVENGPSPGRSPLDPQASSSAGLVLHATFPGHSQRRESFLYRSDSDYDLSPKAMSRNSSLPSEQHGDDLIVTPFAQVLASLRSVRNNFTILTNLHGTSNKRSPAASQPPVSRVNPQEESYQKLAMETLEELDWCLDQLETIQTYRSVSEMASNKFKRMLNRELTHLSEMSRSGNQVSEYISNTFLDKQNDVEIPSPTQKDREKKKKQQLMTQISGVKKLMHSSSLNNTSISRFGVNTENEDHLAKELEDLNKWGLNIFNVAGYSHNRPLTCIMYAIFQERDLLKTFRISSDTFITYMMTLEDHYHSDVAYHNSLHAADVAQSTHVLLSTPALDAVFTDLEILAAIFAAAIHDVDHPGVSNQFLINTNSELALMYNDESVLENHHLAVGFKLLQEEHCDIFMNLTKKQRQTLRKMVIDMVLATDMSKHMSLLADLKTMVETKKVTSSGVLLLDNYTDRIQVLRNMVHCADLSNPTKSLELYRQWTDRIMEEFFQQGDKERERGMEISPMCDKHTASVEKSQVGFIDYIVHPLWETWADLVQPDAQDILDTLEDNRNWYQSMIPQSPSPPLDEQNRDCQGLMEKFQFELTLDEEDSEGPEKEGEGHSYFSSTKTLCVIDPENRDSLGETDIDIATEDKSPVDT
Cytochrome P450 1A2 (Homo sapiens), sequence (P05177 whole entry, looked up): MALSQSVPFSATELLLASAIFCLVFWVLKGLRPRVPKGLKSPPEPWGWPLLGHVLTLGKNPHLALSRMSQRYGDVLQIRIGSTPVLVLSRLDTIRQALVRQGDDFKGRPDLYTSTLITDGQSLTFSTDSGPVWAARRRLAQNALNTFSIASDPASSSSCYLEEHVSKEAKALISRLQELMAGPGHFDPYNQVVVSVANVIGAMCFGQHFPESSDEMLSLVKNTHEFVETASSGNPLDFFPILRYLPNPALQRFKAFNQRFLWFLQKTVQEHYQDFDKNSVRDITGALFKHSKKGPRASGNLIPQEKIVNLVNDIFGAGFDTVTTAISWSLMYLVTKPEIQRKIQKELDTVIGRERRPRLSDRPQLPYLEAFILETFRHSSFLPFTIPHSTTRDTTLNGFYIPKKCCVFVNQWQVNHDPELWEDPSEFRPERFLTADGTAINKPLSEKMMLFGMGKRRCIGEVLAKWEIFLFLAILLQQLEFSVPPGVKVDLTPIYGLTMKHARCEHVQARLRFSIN

Regarding `CC1=C(C(=O)O)N2C(=O)[C@@H](NC(=O)[C@@H](N)c3ccc(O)cc3)[C@@H]2SC1`, the compound was called inactive in [1] and in [6]. In [2], the activity change, negative = inhibition is -8.2%. Besides, the Potency in test [3] and in test [4] was over 20.6 µM in each case. The Potency result (in test [5]; in test [7]; in test [8]; with 7G8; in the test on ATS95; with CP203) was “inactive” throughout. Also, the Potency result in the test with DIV14 and in the test on GB4 was “inactive” each time.

Turning to `CC1(C)[C@@H](OC(=O)CCC(=O)O)CC[C@@]2(C)[C@H]1CC[C@@]1(C)[C@H]2C(=O)C=C2[C@H]3C[C@](C)(C(=O)O)CC[C@]3(C)CC[C@@]21C`, the compound was called inactive in test [1], in test [9] and in [6]. The Potency in test [3] and in [4] was over 20.6 µM throughout. For the same compound, the Potency result (in test [7]; with 7G8; in the test with ATS95; in the test with CP203; in the test with DIV14; with GB4) was “inactive” each time.

On to `OCCOCCN1CCN([C@@H](c2ccccc2)c2ccc(Cl)cc2)CC1`, for which the call in [1], in test [9] and in test [6] was inactive. For the same compound, the Potency entry in test [5] was “inactive”.

As to `CO[C@@H]1C=CO[C@]2(C)Oc3c(C)c(O)c4c(O)c(c(C=NN5CCN(C)CC5)c(O)c4c3C2=O)NC(=O)C(C)=CC=C[C@H](C)[C@H](O)[C@H](C)[C@H](O)[C@H](C)[C@H](OC(C)=O)[C@H]1C`, the compound was called inactive in [1] and in test [6]. Further, the activity change, negative = inhibition in [2] is -8.69%. Also, the Potency entry in [5] was “inactive”.

Consider `O=C(O)COCCN1CCN([C@@H](c2ccccc2)c2ccc(Cl)cc2)CC1`, for which the compound was classed as inactive in test [1], in test [9] and in test [6]. In addition, the Potency entry (in test [7]; in the test on ATS95; in the test on CP203; in the test on DIV14) was “inactive” each time.

On to `N[C@H](Cc1cc(I)c(Oc2ccc(O)c(I)c2)c(I)c1)C(=O)O`, for which the call in [1] and in [6] was inactive. For the same compound, the activity change, negative = inhibition in test [2] is -4.32%. For the same compound, the Potency in test [3] and in [4] was over 20.6 µM in each case. For the same compound, in test [5], the Potency entry was “inactive”.

As for `Cc1cccc(CN2CCN([C@@H](c3ccccc3)c3ccc(Cl)cc3)CC2)c1`, the compound was called inactive in test [1], in test [9] and in test [6]. Besides, the Potency is over 20.6 µM in test [4] and 3.55 µM (active) in the test on 7G8. Moreover, the Potency result (in test [5]; in [7]; in the test on CP203) was “inactive” each time.

`CC(C)(CO)[C@H](O)C(=O)NCCC(=O)O`: the result in [1], in test [9] and in test [6] was inactive. In addition, the activity change, negative = inhibition in [2] was 8.26%. Also, in test [5], the Potency result is “inactive”.

Take `CCN(CC)CCOC(=O)[C@@H](Cc1cccc2ccccc12)C[C@@H]1CCCO1`: the result in test [1], in test [9] and in [6] was inactive. Moreover, the Potency result (in test [5]; in [7]; in test [8]; with CP203; in the test on GB4) was “inactive” each time.

As to `CN1CCC[C@@H](CC2c3ccccc3Sc3ccccc32)C1`, the Potency result in test [10] and in test [5] was “inactive” each time. Further, the activity change, negative = inhibition in [2] was -49.6% (active). Further, the compound was called inactive in test [9] and in test [6]. Besides, the Potency in [3] was over 20.6 µM; in test [4], over 20.6 µM; with 7G8, 3.98 µM (active); in the test with DIV14 it was 2.28 µM (active).

Consider `CC1=CC(=O)C2=C(C)CC[C@@H]3[C@@H](OC(=O)[C@H]3C)[C@H]12`, for which the result in test [1] and in [6] was inactive. Besides, the activity change, negative = inhibition in test [2] is -23.2%. Moreover, the Potency in [3] was over 20.6 µM.
